Measurements reported in PubChem BioAssay (NCI).
About 83,000 compounds went through this panel and 20% of them were active in at least one assay; those are over-represented in the sample as a whole.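 Single-dose data. Exposure time 48 hours. Values below 10 considered active.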 Values without a mark were called inactive. The source made the active and inactive calls.

Experiments:
Experiment in all cases: NCI-60 one-dose screen, 48 h (100 = growth as untreated, 0 = no growth, -100 = all killed)
Conditions in all cases: 10 µM unless noted
HCT-15 colon = test system: HCT-15 colon
HT29 colon = test system: HT29 colon
SNB-75 CNS = test system: SNB-75 CNS
SNB-19 CNS = test system: SNB-19 CNS
PC-3 prostate = test system: PC-3 prostate
SK-MEL-5 melanoma = test system: SK-MEL-5 melanoma
UACC-62 melanoma = test system: UACC-62 melanoma
LOX IMVI melanoma = test system: LOX IMVI melanoma
SK-MEL-28 melanoma = test system: SK-MEL-28 melanoma
SK-MEL-2 melanoma = test system: SK-MEL-2 melanoma
SN12C renal = test system: SN12C renal
UO-31 renal = test system: UO-31 renal
TK-10 renal = test system: TK-10 renal
ACHN renal = test system: ACHN renal
CAKI-1 renal = test system: CAKI-1 renal
A498 renal = test system: A498 renal
CCRF-CEM leukemia = test system: CCRF-CEM leukemia
MOLT-4 leukemia = test system: MOLT-4 leukemia
U251 CNS = test system: U251 CNS
EKVX NSCLC = test system: EKVX NSCLC

| SMILES | growth (HCT-15 colon) | growth (HT29 colon) | growth (SNB-75 CNS) | growth (SNB-19 CNS) | growth (PC-3 prostate) | growth (SK-MEL-5 melanoma) | growth (UACC-62 melanoma) | growth (LOX IMVI melanoma) | growth (SK-MEL-28 melanoma) | growth (SK-MEL-2 melanoma) [%] | growth (SN12C renal) | growth (UO-31 renal) | growth (TK-10 renal) | growth (ACHN renal) | growth (CAKI-1 renal) | growth (A498 renal) | growth (CCRF-CEM leukemia) | growth (MOLT-4 leukemia) | growth (U251 CNS) [%] | growth (EKVX NSCLC) [%] |
| --- | --- | --- | --- | --- | --- | --- | --- | --- | --- | --- | --- | --- | --- | --- | --- | --- | --- | --- | --- | --- |
| Clc1ccc(-c2cnc3nonc3n2)s1 | 54.4% | 83% | 102% | 91.4% | 51.8% | 24.5% | 54.9% | 36.5% | 94.4% | 93.6 | 92.6% | 64% | 103% | 81.9% | 94.1% | 93.9% | 11.3% | 47.2% |  |  |
| C=C1C(=O)O[C@H]2[C@H]1CC/C(COC(=O)NCc1ccc(Cn3c(=O)sn(CCCl)c3=O)cc1)=C\CC[C@@]1(C)O[C@@H]21 | 27.6% | 15.1% | 85.5% |  | 78.7% | 81.7% | 69.5% | 60.8% | 64.3% | 68.8 | 82.6% | 79.3% | 11.4% | 70.3% | 48.3% | 98.4% | -3.67% (active) | -18.8% (active) | 78.7 | 83.6 |
| N/C(=N\O)c1ncc(-c2ccc(C(F)(F)F)cc2)c(NC2CCCCCC2)n1 | -62.4% [100 µM] (active) | -91.6% [100 µM] (active) | -41.4% [100 µM] (active) | -12.7% [100 µM] (active) | -88.9% [100 µM] (active) | -85.8% [100 µM] (active) | -88.2% [100 µM] (active) | -73.5% [100 µM] (active) | 10.3% [100 µM] |  | -91.3% [100 µM] (active) | -92.1% [100 µM] (active) | -69.5% [100 µM] (active) | -64.3% [100 µM] (active) | -76.4% [100 µM] (active) | -90.1% [100 µM] (active) |  | -61.3% [100 µM] (active) |  |  |
| Cc1ccc(OC2=C(C#N)C(=N)N3C(=NN2)Sc2c(C)ccc(C)c23)cc1 | 104% | 116% | 96.5% |  | 82.4% | 96.3% | 98.7% | 96.7% | 106% | 121 | 106% | 82.7% | 129% | 99% | 86% | 94.9% | 94.9% | 89.1% | 103 | 91.5 |
| CCOC(OCC)c1cnc2nc(NC(C)=O)[nH]c(=O)c2n1 | 98.7% | 90.6% | 91.5% | 99.4% | 106% | 104% | 102% | 100% | 105% | 95.4 | 101% | 82.6% | 104% | 103% | 102% | 73% | 107% | 103% |  | 109 |
